PubChem BioAssay (Tox21)
Values without a mark were called inactive. Where a call stands in place of a potency, no number is given. Activity calls are given as the source filed them. Calls follow the shape of the full dose curve. Bridge positions count the residues as written; N and C are the ends. Square brackets hold non-standard residues; d marks the D form. Peptide text beside a SMILES is read from it. hArg = N=C(N)NCCCC[C@H](N)C(=O)O; Mpa = O=C(O)CCS

test: G protein-coupled receptor (GPCR) small molecule agonists, calcium flux assay: HEK293 wild type cell line counter screen (AID 1920065); conditions: HEK293 WT calcium flux, fluorescence, agonist mode; series mostly up to 57.6 µM
Description: U.S. Tox21 Program National Center for Advancing Translational Sciences [NCATS] Division of Preclinical Innovation [DPI] U.S. Environmental Protection Agency [EPA] National Institutes of Environmental Health Sciences [NIEHS] National Toxicology Program [NTP] U.S. Food and Drug Administration [FDA] Assay overview: The increased intracellular calcium release that occurred upon G protein-coupled receptor (GPCR) activation led to the frequent use of calcium flux assays to detect GPCR activation. For the purpose of studying and screening compounds that may activate GPCR, receptor-overexpressing models were typically generated using Hek293 wild-type (WT) cells. In order to eliminate the compounds that may have induced calcium release for non-specific activation, a counter-assay utilizing calcium flux on Hek293 WT cells was performed. The data were formulated in order to serve as a control for any calcium flux detection utilizing Hek293 cells with either GPCR overexpression or gene modification. The procurement of Hek293 WT cells from ATCC. Fluorescence intensity can be utilized to determine the activation of the compound in a calcium flux assay. As a counter control, this cell line was utilized to screen the Tox21 10K compound library.
Assay Protocol Summary: Hek293 cells were dispensed at 1500cells/4uL/well in 1536-well black wall/clear bottom plates using a multidrop dispenser. After the assay plates were incubated at a 37 C/5% CO2 incubator for 18 hours, 4 uL of Calcium Dye Solution was added to each well. The plates were incubated at 37 C for 1 hour. For agonist mode, 23 nL of compounds dissolved in DMSO, positive control (ATP) or DMSO only was transferred to the assay plate by a pin tool station. The fluorescence intensity in the plates was measured using FDSS 7000EX kinetic plate reader with a filter set of Ex/Em=480/540 for 3 min at 1 sec intervals. Each test compound was measured at 15 concentrations and in triplicates.
Potency is read from the fitted curve at half-maximal effect.

Q: Which Potency does the source give for `CCC(C)[O-].CCC(C)[O-].CCOC(=O)/C=C(/C)[O-].[Al+3]` here?
A: The Potency was “inactive”.

Q: For `C[C@H](CS)C(=O)N1CCC[C@H]1C(=O)O`, which Potency is on record?
A: Its Potency is “inactive”.

Q: For `Cc1[nH]c(C)c(Cl)c(=O)c1Cl`, which activation is on record?
A: Its activation is -1.57% [at 11.8 µM].

Q: With `CN(C)[C@@H](CCOc1cccc2ccccc12)c1ccccc1` as the compound, how does the Potency read?
A: The Potency was “inactive”.

Q: Which Potency does the source give for `O=C(CC(=O)c1ccccc1)c1ccccc1` here?
A: Its Potency is “inactive”.

Q: With `C=Cc1ccc(C(C)(C)C)cc1` as the compound, how does the Potency read?
A: The Potency was “inactive”.

Q: Which Potency does the source give for `N=C1N=C(N)c2cc3ccccc3cc21` here?
A: The Potency was “inactive”.

Q: For `CCCCCC1Nc2cc(C(F)(F)F)c(S(N)(=O)=O)cc2S(=O)(=O)N1` (stereo not given), which Potency is on record?
A: Its Potency is “inactive”.

Q: With `Cc1c(C)n(Cc2ccccc2)c2ccc(C(=O)OCCN(C)C)cc12` as the compound, how does the Potency read?
A: The Potency was “inactive”.

Q: For `NC(=O)[C@@H]1CSSCCC(=O)N[C@@H](CCCCN=C(N)N)C(=O)NCC(=O)N[C@@H](CC(=O)O)C(=O)N[C@@H](Cc2c[nH]c3ccccc23)C(=O)N2CCC[C@H]2C(=O)N1` ([Mpa][hArg]GDWPC-NH2; disulfide 1-7), which Potency is on record?
A: Its Potency is “inactive”.

Q: With `CCCCCCC(O)CCCCCCCCCCC(=O)O` (stereo not given) as the compound, how does the Potency read?
A: Its Potency is “inactive”.

Q: With `Cc1ccc(-c2cc(C(F)(F)F)nn2-c2ccc(S(N)(=O)=O)cc2)cc1` as the compound, how does the Potency read?
A: The Potency was “inactive”.

Q: For `OCCN(CCO)c1nc(N2CCCCC2)c2nc(N(CCO)CCO)nc(N3CCCCC3)c2n1`, which Potency is on record?
A: Its Potency is 16.9 µM (active).

Q: With `C#Cc1cccc(Nc2ncnc3cc(OCCOC)c(OCCOC)cc23)c1` as the compound, how does the Potency read?
A: The Potency was “inactive”.

Q: With `CC(C)N1C(=O)c2ccccc2C1=O` as the compound, how does the Potency read?
A: Its Potency is “inactive”.

Q: With `CC(C)c1c(C(=O)Nc2ccccc2)c(-c2ccccc2)c(-c2ccc(F)cc2)n1CC[C@@H](O)C[C@@H](O)CC(=O)O` as the compound, how does the Potency read?
A: Its Potency is “inactive”.

Q: Which Potency does the source give for `CC1=CC(C)C(C=O)C(C)C1` (stereo not given) here?
A: The Potency was “inactive”.

Q: For `COC(=O)[C@H]1[C@H]2C[C@@H]3c4[nH]c5cc(OC)ccc5c4CCN3C[C@H]2C[C@@H](OC(=O)/C=C/c2ccc(O)c(OC)c2)[C@@H]1OC`, which Potency is on record?
A: The Potency was “inactive”.

Q: Which Potency does the source give for `CC1CCCCN1CCCOC(=O)c1ccc(OC2CCCCC2)cc1` (stereo not given) here?
A: The Potency was “inactive”.

Q: For `C#C[C@]1(OC(C)=O)CC[C@H]2[C@@H]3CCC4=C/C(=N/O)CC[C@@H]4[C@H]3CC[C@@]21CC`, which Potency is on record?
A: The Potency was “inactive”.

Q: Which Potency does the source give for `COc1ccc(CCN(C)CCCC(C#N)(c2ccc(OC)c(OC)c2)C(C)C)cc1OC` (stereo not given) here?
A: Its Potency is “inactive”.

Q: For `C[C@]12CC[C@H]3C(=CCc4cc(O)ccc43)[C@@H]1CCC2=O`, which Potency is on record?
A: The Potency was “inactive”.

Q: For `Cc1ccc(Cl)c(Nc2ccccc2C(=O)O)c1Cl`, which Potency is on record?
A: The Potency was “inactive”.

Q: Which Potency does the source give for `Cc1nc(-c2ccccn2)ncc1C(=O)Nn1cc(C)c2cc(F)ccc21` here?
A: Its Potency is “inactive”.

Q: Which Potency does the source give for `CC1(C)[C@H](C(=O)O)N2C(=O)C[C@H]2S1(=O)=O` here?
A: The Potency was “inactive”.

Q: With `c1ccc(B(c2ccccc2)c2ccccc2)cc1` as the compound, how does the Potency read?
A: Its Potency is “inactive”.

Q: With `Cc1oc2c(NC(=O)c3c(Cl)cccc3Cl)cccc2c1C(C)(C)O` as the compound, how does the Potency read?
A: The Potency was “inactive”.

Q: Which Potency does the source give for `Cc1cc(C)c(/C=C2\C(=O)Nc3ccccc32)[nH]1` here?
A: Its Potency is “inactive”.

Q: With `COc1cc2ncnc(Nc3ccc(F)c(Cl)c3)c2cc1OCCCN1CCOCC1` as the compound, how does the Potency read?
A: Its Potency is “inactive”.

Q: With `CC(C)(CO)C(O)C(=O)NCCCO` (stereo not given) as the compound, how does the Potency read?
A: The Potency was “inactive”.

Q: With `CN(C)C(=O)Nc1ccccc1` as the compound, how does the Potency read?
A: Its Potency is “inactive”.

Q: Which Potency does the source give for `O=C1c2c(O)ccc([N+](=O)[O-])c2C(=O)c2c([N+](=O)[O-])ccc(O)c21` here?
A: The Potency was “inactive”.

Q: Which Potency does the source give for `CC(C)CO` here?
A: The Potency was “inactive”.

Q: Which Potency does the source give for `C=CC(=C)CCCC(C)(C)OC(C)=O` here?
A: Its Potency is “inactive”.

Q: For `O=S(=O)(O)c1cc(O)ccc1O`, which Potency is on record?
A: The Potency was “inactive”.

Q: For `COC(=O)C(C)=O`, which Potency is on record?
A: Its Potency is “inactive”.

Q: With `OC(CCN1CCCCC1)(c1ccccc1)C1CC2C=CC1C2` (stereo not given) as the compound, how does the Potency read?
A: Its Potency is “inactive”.

Q: With `O=C1C=CC(=O)N1c1ccc(Cc2ccc(N3C(=O)C=CC3=O)cc2)cc1` as the compound, how does the Potency read?
A: The Potency was “inactive”.

Q: For `COC(=O)Nc1nc2ccc(C(=O)c3cccs3)cc2[nH]1`, which Potency is on record?
A: Its Potency is “inactive”.

Q: Which Potency does the source give for `O=c1cc(-c2ccccc2)oc2cc(O)cc(O)c12` here?
A: The Potency was “inactive”.
